In all, about 69,000 compounds went through this assay and about 8,600 (12%) showed an effect of 50% or more. The full list was thinned out, with strong results kept by preference.

This experiment has as its system Plasmodium berghei. Briefly: Screen against P. berghei liver stage (PbLuc), transformed with Luciferase, at 10uM. In kind it is functional, HepG2. To be noted: tested at 10 uM.
Take `CCn1ccc(-c2nnc(SCC(=O)Nc3ccc(C)cc3)n2CC)n1`: the INHIBITION worked out at 7.38%. Then `CNS(=O)(=O)c1ccc(CNC(=O)N(CC(C)C)C(C)C)cc1`, with 31.2%. In the case of `N#Cc1cccc(CN2CCC3(CC(C(=O)NCC4CC4)=NO3)C2)c1` (configuration not stated), the INHIBITION turned out to be 52%. As to `COc1ccc(CN(C)Cn2cc(C)n(-c3cc(C)on3)c2=O)cc1`, the INHIBITION is listed as 19.3%.

As for `COCC(=O)Nc1ccc(-c2noc([C@@H]3CCCN3C(C)C)n2)cn1`, the INHIBITION amounted to 35.8%. Take `CN(C)C(=O)COCC1CN(Cc2ccsc2)Cc2nccn2C1` (configuration not stated): the INHIBITION was 46.2%.

Consider `CN(C(=O)Cc1c[nH]c2ccccc12)C1CCN(c2ccccn2)CC1`, for which the INHIBITION is 53.8%. With `Fc1ccccc1CNc1ccnc(C2CCNCC2)c1`, the INHIBITION is listed as 26.7%. As for `COCCN1CCC(CNC(=O)C2(c3cc(C)cc(C)c3)CCC2)C1` (configuration not stated), the INHIBITION is 40.9%. Consider `CC1CN(C)CCN1C(=O)Nc1nc(-c2ccc[nH]2)cs1` (configuration not stated), for which the INHIBITION is listed as 6.33%. Then `COCCCNC(=O)Cc1cc(-c2ccc3c(c2)OCO3)on1`, with 65.7%. Take `CC(Cc1cccs1)NC(=O)CCn1cccn1` (configuration not stated): the INHIBITION was determined as 9.14%.

In the case of `CN(C)CCN(Cc1ccccn1)C(=O)Nc1cccc(F)c1`, the INHIBITION was 18.9%. In the case of `COc1cc(C(=O)Nc2nc(C)no2)cc(Cl)c1OC`, the INHIBITION is 77%. Next, `O=c1[nH]nc(CCCN2CCOCC2)n1-c1ccc(F)cc1F`: 39.4%; `Cn1cc(CN2CCCC3(CCN(C(=O)c4cnccn4)C3)C2)cn1` (configuration not stated): 49.7%. Next, `Cc1cc(-c2cnc(NC3CC3)nc2-c2ccoc2C)on1`: 58.1%; `Cn1ccnc1CN1C[C@@H]2OCCN(c3ncccn3)[C@@H]2C1`: 28.7%; `Cc1ccc(C(=O)N2CCn3c(COCC4CC4)cnc3C2C)s1` (configuration not stated): -3.24%. Turning to `Cc1ccsc1CNCc1c(C(C)C)nn(C)c1N1CCOCC1`, the INHIBITION is recorded as 9.52%. As to `COc1ccc2c(ccn2CCC(=O)NCCCC(=O)O)c1`, the INHIBITION is listed as 24.7%. Next, `COCc1ccc(CN2CCC(O)(Cn3ccc4ncccc43)CC2)o1`: 38.7%; `Cc1cc(C(F)(F)F)nc(N2CCN(Cc3nccn3C)CC2)n1`: 74%; `O=C(NCc1cn2c(n1)SCC2)c1cn(CCN2CCCCC2)nn1`: 21%. Consider `CNC(=O)c1cn[nH]c1C1CCCN1c1nc(C)cc(C)n1` (configuration not stated), for which the INHIBITION is given as 34.1%. In the case of `NC(=O)CC1CCN(C(=O)NCc2ccccc2-n2cccn2)CC1`, the INHIBITION came to 56.3%. `Cn1cc(CN2CCC3(CC2)CCN(C(=O)c2cscn2)CC3)cn1`: the INHIBITION is recorded as 34.4%. Take `O=C(NCc1ccco1)[C@H]1CC[C@@H]2[C@@H](CCN2c2ncccn2)O1`: the INHIBITION is on record as 7.77%. With `COc1ncccc1CNC(=O)NCCNS(C)(=O)=O`, the INHIBITION was found to be -9.37%. `CN1CCC(CCNC(=O)c2ccc(N(C)S(C)(=O)=O)cc2Cl)CC1`: the INHIBITION is 8.47%. Take `COCc1nc(C(=O)NS(=O)(=O)c2ccc(F)cc2F)cs1`: the INHIBITION was determined as -1.95%. As to `COCCCNC(=O)c1cc(-c2cnc(N3CCOCC3)nc2)cn1C`, the INHIBITION is 38.1%.
